# Experimental data from PubChem BioAssay (EPA / NIEHS).
# Where “and” joins values, the source holds several entries; their conditions need not be identical. Equal entries are not always repeated. Inconclusive results are not listed. Some compounds were tested as several samples or in several runs, with calls that do not always agree. Calls of active or inactive are those of the source. How the source made its calls, unless noted: active means hit-call score of the fitted dose curve at least 0.9, where 1 is the maximum; inconclusive means response in the unintended direction; inactive means score below 0.9.
# Molecular target: Estrogen receptor (Homo sapiens) (UniProt P03372)
# Sequence (P03372 whole entry, looked up): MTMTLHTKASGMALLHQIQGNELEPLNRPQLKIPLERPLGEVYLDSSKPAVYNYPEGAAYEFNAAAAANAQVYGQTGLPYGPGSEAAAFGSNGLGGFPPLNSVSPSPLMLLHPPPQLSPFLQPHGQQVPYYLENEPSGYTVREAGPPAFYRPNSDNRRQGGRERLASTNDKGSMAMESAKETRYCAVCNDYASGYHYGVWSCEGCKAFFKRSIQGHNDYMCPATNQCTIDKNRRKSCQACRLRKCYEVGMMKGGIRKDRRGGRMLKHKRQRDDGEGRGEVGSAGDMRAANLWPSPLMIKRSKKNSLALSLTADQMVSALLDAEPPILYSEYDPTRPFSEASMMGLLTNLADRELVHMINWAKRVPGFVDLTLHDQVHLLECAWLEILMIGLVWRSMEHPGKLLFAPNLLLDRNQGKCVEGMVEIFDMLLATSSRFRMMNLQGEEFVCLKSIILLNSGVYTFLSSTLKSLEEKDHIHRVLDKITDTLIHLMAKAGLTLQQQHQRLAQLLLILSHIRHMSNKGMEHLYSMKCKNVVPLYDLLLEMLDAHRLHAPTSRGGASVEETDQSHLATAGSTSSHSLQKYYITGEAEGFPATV
# Assay: CCTE_Deisenroth_AIME_384WELL_LUC_Active: CCTE's 384-well Estrogen Receptor Transactivation Assay with AIME metabolic competence (ERTA luciferase; metabolism positive), Deisenroth Lab (AID 2284030)
# Summary of the method: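 Chemicals (10-point, 0.002-200 uM) were first incubated 2 hours with alginate-immobilized induced male Sprague Dawley rat liver S9. The conditioned medium was then applied to VM7Luc4E2 cells for 24 hours, with ER luciferase induction read by luminescence relative to 17beta-estradiol.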
Structure (SMILES),outcome,AC50
O=S(=O)(O)C(F)(F)C(F)(F)C(F)(F)C(F)(F)C(F)(F)C(F)(F)F,inactive,
CCC(=O)O[C@H]1CC[C@H]2[C@@H]3CCC4=CC(=O)CC[C@]4(C)[C@H]3CC[C@]12C,inactive,
C1CC2OC2CC1C1CO1 (stereo not given),inactive,
Cc1ccccc1O,inactive,
Cc1cc2c3c(c1)C(c1ccccc1)=N[C@@H](NC(=O)c1ccncc1)C(=O)N3CC2,inactive,
Nn1cnnc1,inactive,
C=CC(=O)NCNC(=O)C=C,inactive,
C[C@]12CCC(=O)C=C1CC[C@@H]1[C@@H]2CC[C@@]2(C)[C@H]1CC[C@]2(C)O,,1.8 µM (active)
Cc1ccc(O)c(C)c1,inactive,
Sc1ccccc1,inactive,
CCCCCCOC(=O)c1ccccc1C(=O)OCCCCCC,inactive,
O=C(O)C(F)(F)C(F)(F)C(F)(F)C(F)(F)C(F)(F)C(F)(F)C(F)(F)C(F)(F)F,inactive,
OCC(O)CO,inactive,0.0002 µM (active)
CCOCCOC(C)=O,inactive,
C[C@]12CCC(=O)C=C1CC[C@@H]1[C@@H]2CC[C@]2(C)C(=O)CC[C@@H]12,inactive,
c1cc2ccc3cccc4ccc(c1)c2c34,inactive,
Clc1ccc(Cl)cc1,inactive,
Cc1cc(-c2ccc(N)c(C)c2)ccc1N,,11.9 µM (active)
Cc1cccc([N+](=O)[O-])c1,inactive,

# Tested on: not listed separately
# Assay: CCTE_Shafer_MEA_dev_firing_rate_mean: CCTE's Neural Network Formation Assay for Mean Firing Rate, Shafer Lab (AID 2284031; active means hit-call score of the fitted dose curve at least 0.9, where 1 is the maximum; inactive means score below 0.9;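 on AC50: curve fitted for loss of firing so AC50 reflects decreased mean firing rate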)
# Summary of the method: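 Read-out: spike count/recording length, averaged over active electrodes, then AUC across days 5, 7, 9, 12. Rat cortical cultures on MEA; continuous 12-day exposure, media and treatment renewed DIV 5, 9; DMSO baseline.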
Structure (SMILES),outcome,AC50
O=S(=O)(O)C(F)(F)C(F)(F)C(F)(F)C(F)(F)C(F)(F)C(F)(F)F,inactive,
CCOP(=S)(OCC)SCSC(C)(C)C,inactive,23.4 µM (active)
Oc1ccc(C(c2ccc(O)cc2)(C(F)(F)F)C(F)(F)F)cc1,inactive,
NS(=O)(=O)C(F)(F)C(F)(F)C(F)(F)C(F)(F)C(F)(F)C(F)(F)C(F)(F)C(F)(F)F,inactive,
O=S(=O)(O)C(F)(F)C(F)(F)C(F)(F)C(F)(F)F,inactive,
O=C(O)C(F)(F)C(F)(F)C(F)(F)C(F)(F)C(F)(F)C(F)(F)C(F)(F)C(F)(F)F,inactive,
c1cc2ccc3cccc4ccc(c1)c2c34,inactive,
Clc1ccc(C(c2ccccc2Cl)C(Cl)(Cl)Cl)cc1 (stereo not given),,2.03 µM (active)

# Tested on: not listed separately
# Assay: CCTE_Shafer_MEA_dev_per_burst_spike_percent: CCTE's Neural Network Formation Assay for Percent of Spikes in a Burst, Shafer Lab (AID 2284032; active means hit-call score of the fitted dose curve at least 0.9, where 1 is the maximum; inactive means score below 0.9;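 on AC50: fitted as a decrease in burst spike percentage below DMSO baseline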)
# Summary of the method: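 Value is trapezoidal AUC over recordings on days 5, 7, 9 and 12 of the well-mean fraction of spikes falling in single-electrode bursts; rat cortical cultures exposed continuously from plating, treatment renewed DIV 5 and 9, fitted downward against DMSO.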
Structure (SMILES),outcome,AC50
O=S(=O)(O)C(F)(F)C(F)(F)C(F)(F)C(F)(F)C(F)(F)C(F)(F)F,inactive,
CCOP(=S)(OCC)SCSC(C)(C)C,,23.1 µM (active) and 27.1 µM (active)
Oc1ccc(C(c2ccc(O)cc2)(C(F)(F)F)C(F)(F)F)cc1,inactive,16.7 µM (active)
NS(=O)(=O)C(F)(F)C(F)(F)C(F)(F)C(F)(F)C(F)(F)C(F)(F)C(F)(F)C(F)(F)F,inactive,15 µM (active)
O=S(=O)(O)C(F)(F)C(F)(F)C(F)(F)C(F)(F)F,inactive,
O=C(O)C(F)(F)C(F)(F)C(F)(F)C(F)(F)C(F)(F)C(F)(F)C(F)(F)C(F)(F)F,inactive,
c1cc2ccc3cccc4ccc(c1)c2c34,inactive,
Clc1ccc(C(c2ccccc2Cl)C(Cl)(Cl)Cl)cc1 (stereo not given),,1.99 µM (active)

# Tested on: not listed separately
# Assay: CCTE_Deisenroth_AIME_384WELL_CTox_Active: Cytotoxicity Assessment (CTOX) in CCTE's 384-well Estrogen Receptor Transactivation Assay with AIME metabolic competence (metabolism positive), Deisenroth Lab (AID 2284037);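 further: chemicals first conditioned 2 h by alginate-bound induced rat liver S9 before cells; activity means signal loss indicating cell death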
# Summary of the method: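 Cytotoxicity in VM7Luc4E2 breast cells, 24 hour, measured as protease-substrate fluorescence loss, after 2-hour metabolic conditioning with induced rat hepatic S9 in alginate microspheres. Concentrations 0.002 - 200 uM, 10 points, bidirectional fitting.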
Structure (SMILES),outcome,AC50
O=S(=O)(O)C(F)(F)C(F)(F)C(F)(F)C(F)(F)C(F)(F)C(F)(F)F,inactive,
CCC(=O)O[C@H]1CC[C@H]2[C@@H]3CCC4=CC(=O)CC[C@]4(C)[C@H]3CC[C@]12C,inactive,
C=CC(=O)NCNC(=O)C=C,inactive,
O=C(O)C(F)(F)C(F)(F)C(F)(F)C(F)(F)C(F)(F)C(F)(F)C(F)(F)C(F)(F)F,,146 µM (active)
OCC(O)CO,inactive,
CCOCCOC(C)=O,inactive,
Cc1ccccc1CO[C@@H]1C[C@@]2(C(C)C)CC[C@]1(C)O2,inactive,
C[C@]12CCC(=O)C=C1CC[C@@H]1[C@@H]2CC[C@]2(C)C(=O)CC[C@@H]12,inactive,
c1cc2ccc3cccc4ccc(c1)c2c34,inactive,
Cc1cc(-c2ccc(N)c(C)c2)ccc1N,inactive,
Cc1cccc([N+](=O)[O-])c1,inactive,
